We go through four molecules from PubChem BioAssay.

Structures are written as SMILES. “And” between values parts separate entries of the source, which are not always exact repeats. Equal values may be shown once. The source made the active and inactive calls.

The test system of assay [1] is Plasmodium falciparum Sir2 (PF13_0152, Sir2A). The assay can be described thus: pfSir2 binders on small-molecule microarrays, primary screen, biochemical, small-molecule microarray, 635 nm fluorescence (AID 1098).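 Further: score merges spot fluorescence intensity with its signal-to-noise ratio.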 The conditions noted are these: small-molecule microarray binding, fluorescence 635 nm; higher = more signal.
Assay [2] in a line: small-molecule microarray binders of probe aDKK1, primary screen, biochemical, biotinylated probe, 635/667 nm fluorescence (AID 1099).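 Further: score merges 667nm spot fluorescence with signal to noise across triplicate slides.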 The following applies: higher = more signal.
A short description of assay [3]: small-molecule microarray binders of probe aCHRDL2, primary screen, biochemical, biotinylated probe, 635/667 nm fluorescence (AID 1100). The following applies: higher = more signal.
Assay [4] can be described thus: splicing luciferase reporter signal modulators, primary screen, spliceosome inhibition project, cell-based, HEK293, splice +/- reporter (AID 1101).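 Further: HEK293 cells carrying a splicing-competent luciferase reporter gene; test concentration not given here.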 The conditions noted are these: luminescence, 24 h, higher = more signal, called active from +8 up or from −8 down. (In general: A reporter such as luciferase makes a cellular process visible.)
In assay [5] the target is Fibroblast growth factor 10 (Homo sapiens) (UniProt O15520). Kind of assay: FGF10 binders on small-molecule microarrays, primary screen, biochemical, small-molecule microarray, 635 nm fluorescence (AID 1102). The conditions noted are these: FGF10 binding, fluorescence 635 nm, higher = more signal.
Chain of Fibroblast growth factor 10 (Homo sapiens) (O15520 whole entry, looked up): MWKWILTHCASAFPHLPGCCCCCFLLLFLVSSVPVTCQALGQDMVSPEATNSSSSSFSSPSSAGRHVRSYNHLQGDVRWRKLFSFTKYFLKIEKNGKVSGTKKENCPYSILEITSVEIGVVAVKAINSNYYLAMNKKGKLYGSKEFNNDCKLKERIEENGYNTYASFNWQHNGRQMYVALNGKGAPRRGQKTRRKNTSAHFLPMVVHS
In assay [6] the test system is glycogen synthase kinase-3 (GSK3A per assay name; protocol says GSK3B). Kind of assay: GSK3 binders on small-molecule microarrays, primary screen, biochemical, small-molecule microarray, 635 nm fluorescence, GSK3A (AID 1103). Further: the record names both GSK3A and GSK3B. The following applies: small-molecule microarray binding, fluorescence 635 nm; higher = more signal.
Assay [7] has as its target Epidermal growth factor receptor (Homo sapiens) (UniProt P00533). The assay can be described thus: EGFR binders on small-molecule microarrays, primary screen, biochemical, small-molecule microarray, 635 nm fluorescence (AID 1104).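 Further: score merges 667 nm emission intensity with spot signal to noise over triplicate slides.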 The conditions noted are these: EGFR binding, higher = more signal.
Assay [8] concerns the target Follistatin-related protein 3 (Homo sapiens) (UniProt O95633). The assay can be described thus: FSTL3 binders on small-molecule microarrays, primary screen, biochemical, small-molecule microarray, 635 nm fluorescence (AID 1105).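 Further: score merges emission near 667 nm and signal to noise per printed spot across three slides.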 The conditions noted are these: FSTL3 binding, higher = more signal.
The target of assay [9] is Dickkopf-related protein 1 (Homo sapiens) (UniProt O94907). Kind of assay: DKK1 binders on small-molecule microarrays, primary screen, biochemical, small-molecule microarray, 635 nm fluorescence scan (AID 1106).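 Further: score merges emission near 667 nm with signal to noise over three replicate slides.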 The conditions noted are these: DKK1 binding, higher = more signal.
Chain of Dickkopf-related protein 1 (Homo sapiens) (O94907 whole entry, looked up): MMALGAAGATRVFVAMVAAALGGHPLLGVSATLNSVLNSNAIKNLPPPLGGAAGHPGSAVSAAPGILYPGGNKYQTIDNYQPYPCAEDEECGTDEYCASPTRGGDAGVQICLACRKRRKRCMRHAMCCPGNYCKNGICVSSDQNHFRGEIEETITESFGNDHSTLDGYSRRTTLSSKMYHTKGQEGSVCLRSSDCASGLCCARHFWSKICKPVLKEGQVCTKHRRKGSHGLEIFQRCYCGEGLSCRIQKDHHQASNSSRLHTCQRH
For assay [10], the system named is Inhibin beta A chain (activin A). Kind of assay: INHBA (activin A) binders on microarrays, primary screen, biochemical, small-molecule microarray, 635 nm fluorescence scan (AID 1107).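 Further: mouse activin A protein probed at 4.33 µg/mL on printed slides; score merges bound-protein fluorescence near 667 nm with spot signal-to-noise.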 The following applies: small-molecule microarray binding, higher = more signal.
The test system of assay [11] is Human papillomavirus type 1a protein E7 (residues 44-93). The assay can be described thus: HPV1a E7 fragment binders on microarrays, primary screen, biochemical, small-molecule microarray, residues 44-93, 635 nm fluorescence (AID 1108).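 Further: E7 fragment applied at 1 µg/mL in TBST for 1 h at 4 C; score combines spot fluorescence with its signal to noise ratio.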 The conditions noted are these: small-molecule microarray binding, fluorescence 635 nm; higher = more signal.
Assay [12] in a line: modulators of HCV replicon luciferase signal, primary screen, HCV replication inhibitor project, Huh7 cells, luciferase reporter (AID 1109).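 Further: huh7 hepatoma cells harbouring a luciferase neomycin HCV replicon reporter; luciferase luminescence as measure of HCV replicon replication; test concentration not given here.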 The conditions noted are these: 48 h, higher = more signal.
Assay [13] has as its target Left-right determination factor 2 (Homo sapiens) (UniProt O00292). Kind of assay: LEFTY2 binders on small-molecule microarrays, primary screen, biochemical, small-molecule microarray, 635 nm fluorescence scan (AID 1110). The following applies: LEFTY2 binding, higher = more signal.
For assay [14], the target named is Calmodulin-1 (Homo sapiens) (UniProt P0DP23). The assay can be described thus: CALM1 binders on microarrays, EGTA buffer, profiling panel, biochemical, small-molecule microarray, Cy5-labelled CALM1 (AID 1111).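 Further: labelled calmodulin applied in Tris saline Tween buffer holding calcium plus EGTA and DTT.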 The following applies: Cy5-CALM1 binding fluorescence, higher = more signal.
For assay [15] the target is unchanged. The assay can be described thus: calcium-bound CALM1 binders on microarrays, profiling panel, artefact control for SMM control-protein annotation, biochemical, small-molecule microarray, Cy5-labelled CALM1, plus calcium (AID 1112).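 Further: score merges spot fluorescence with signal to noise from triplicate slides.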 The conditions noted are these: Cy5-CALM1 binding fluorescence, higher = more signal.
Assay [16] in a line: small-molecule microarray binders of probe aWnt5a, primary screen, biochemical, biotinylated probe, 635/667 nm fluorescence (AID 1113).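 Further: score merges 667 nm fluorescence intensity with signal-to-noise per printed feature.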 The following applies: higher = more signal.
Assay [17] is described as follows: small-molecule microarray binders of probe aShh, primary screen, biochemical, biotinylated probe, 635/667 nm fluorescence (AID 1114).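 Further: probe is biotin-labelled aShh protein from a stem cell growth factor screen; measures binding of labelled protein to compounds printed on the slide; score merges feature fluorescence at 667 nm with signal-to-noise.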 The following applies: higher = more signal.
Assay [18] in a line: small-molecule microarray binders of probe aNog, primary screen, biochemical, biotinylated probe, 635/667 nm fluorescence (AID 1115).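 Further: probe is biotinylated aNog protein used at 0.15 µg/mL for 1 h at 4 C; z-score combines 667 nm fluorescence of each spot with its signal to noise.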 The conditions noted are these: higher = more signal.
The target of assay [19] is Torsin-1A-interacting protein 1 (Homo sapiens) (UniProt Q5JTV8). The assay can be described thus: LAP1 binders from COS7 cell lysate, primary screen, small-molecule microarray, 635/667 nm fluorescence (AID 1116). The conditions noted are these: COS7-hLAP1 lysate binding, 635 nm fluorescence, higher = more signal.
Chain of Torsin-1A-interacting protein 1 (Homo sapiens) (Q5JTV8 whole entry, looked up): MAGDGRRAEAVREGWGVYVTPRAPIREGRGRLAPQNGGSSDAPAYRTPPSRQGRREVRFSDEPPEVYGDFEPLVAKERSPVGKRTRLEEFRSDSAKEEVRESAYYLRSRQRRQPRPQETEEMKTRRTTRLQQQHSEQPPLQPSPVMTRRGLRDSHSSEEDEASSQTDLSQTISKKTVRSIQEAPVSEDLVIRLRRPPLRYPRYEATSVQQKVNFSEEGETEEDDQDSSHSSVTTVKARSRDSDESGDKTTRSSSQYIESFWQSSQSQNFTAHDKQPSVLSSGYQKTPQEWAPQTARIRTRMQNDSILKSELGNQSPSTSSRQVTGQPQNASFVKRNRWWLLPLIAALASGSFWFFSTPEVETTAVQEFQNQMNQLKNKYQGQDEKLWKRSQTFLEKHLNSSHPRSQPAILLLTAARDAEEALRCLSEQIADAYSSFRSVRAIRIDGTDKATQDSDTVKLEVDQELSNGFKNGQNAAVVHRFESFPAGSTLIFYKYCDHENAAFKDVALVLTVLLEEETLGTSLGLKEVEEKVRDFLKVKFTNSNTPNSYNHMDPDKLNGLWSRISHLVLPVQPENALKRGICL
The target in assay [20] is Alpha-bungarotoxin (Bungarus multicinctus) (UniProt P60615). The assay can be described thus: alpha-bungarotoxin binders on microarray, profiling panel, artefact control for SMM control protein annotation, biochemical, small-molecule microarray, Alexa647 label, 635/667 nm fluorescence (AID 1117). The conditions noted are these: alpha-BTX-A647 binding fluorescence, higher = more signal.
Chain of Alpha-bungarotoxin (Bungarus multicinctus) (P60615 whole entry, looked up): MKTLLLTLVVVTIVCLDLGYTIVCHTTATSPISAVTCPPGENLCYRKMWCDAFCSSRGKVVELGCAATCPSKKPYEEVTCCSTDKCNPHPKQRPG

Chain of Left-right determination factor 2 (Homo sapiens) (O00292 whole entry, looked up): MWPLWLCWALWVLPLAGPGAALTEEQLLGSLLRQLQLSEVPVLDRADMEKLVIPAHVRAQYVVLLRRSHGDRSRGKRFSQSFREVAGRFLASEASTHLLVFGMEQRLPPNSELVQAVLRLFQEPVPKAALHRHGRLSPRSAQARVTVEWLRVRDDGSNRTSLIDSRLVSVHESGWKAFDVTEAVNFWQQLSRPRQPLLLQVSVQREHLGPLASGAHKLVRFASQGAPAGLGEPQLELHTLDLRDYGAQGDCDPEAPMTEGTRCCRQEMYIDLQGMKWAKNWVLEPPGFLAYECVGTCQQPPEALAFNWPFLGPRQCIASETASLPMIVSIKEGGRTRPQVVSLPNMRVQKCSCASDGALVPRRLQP
Chain of Epidermal growth factor receptor (Homo sapiens) (P00533 whole entry, looked up): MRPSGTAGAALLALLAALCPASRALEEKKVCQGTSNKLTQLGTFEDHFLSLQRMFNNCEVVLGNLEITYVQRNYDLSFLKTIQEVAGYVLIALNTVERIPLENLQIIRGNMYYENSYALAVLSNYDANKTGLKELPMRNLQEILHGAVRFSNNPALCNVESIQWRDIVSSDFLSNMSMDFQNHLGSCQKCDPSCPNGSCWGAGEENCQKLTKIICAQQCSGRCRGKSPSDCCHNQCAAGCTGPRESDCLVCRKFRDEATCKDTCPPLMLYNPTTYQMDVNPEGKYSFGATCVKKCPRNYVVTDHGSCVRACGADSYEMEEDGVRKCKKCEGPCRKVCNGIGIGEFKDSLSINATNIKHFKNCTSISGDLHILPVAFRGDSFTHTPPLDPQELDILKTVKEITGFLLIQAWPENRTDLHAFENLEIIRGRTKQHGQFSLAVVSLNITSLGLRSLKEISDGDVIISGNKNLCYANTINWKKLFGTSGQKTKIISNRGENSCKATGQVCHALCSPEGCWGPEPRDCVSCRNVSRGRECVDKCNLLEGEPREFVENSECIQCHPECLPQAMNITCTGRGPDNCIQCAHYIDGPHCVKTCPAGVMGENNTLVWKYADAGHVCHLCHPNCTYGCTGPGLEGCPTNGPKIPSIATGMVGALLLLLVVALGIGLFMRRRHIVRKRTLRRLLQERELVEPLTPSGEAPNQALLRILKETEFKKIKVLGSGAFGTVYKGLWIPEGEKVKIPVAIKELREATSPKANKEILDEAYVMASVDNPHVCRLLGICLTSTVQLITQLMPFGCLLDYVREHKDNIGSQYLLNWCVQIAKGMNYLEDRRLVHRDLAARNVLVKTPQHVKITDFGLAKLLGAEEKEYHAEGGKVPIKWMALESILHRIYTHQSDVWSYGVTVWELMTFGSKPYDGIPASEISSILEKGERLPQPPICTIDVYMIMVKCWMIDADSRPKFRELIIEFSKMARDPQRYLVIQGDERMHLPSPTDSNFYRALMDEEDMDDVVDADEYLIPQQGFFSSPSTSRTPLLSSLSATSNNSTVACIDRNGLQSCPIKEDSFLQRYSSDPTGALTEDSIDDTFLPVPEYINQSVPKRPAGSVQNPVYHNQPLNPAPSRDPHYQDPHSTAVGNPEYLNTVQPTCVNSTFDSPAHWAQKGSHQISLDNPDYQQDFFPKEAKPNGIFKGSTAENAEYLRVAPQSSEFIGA
Chain of Follistatin-related protein 3 (Homo sapiens) (O95633 whole entry, looked up): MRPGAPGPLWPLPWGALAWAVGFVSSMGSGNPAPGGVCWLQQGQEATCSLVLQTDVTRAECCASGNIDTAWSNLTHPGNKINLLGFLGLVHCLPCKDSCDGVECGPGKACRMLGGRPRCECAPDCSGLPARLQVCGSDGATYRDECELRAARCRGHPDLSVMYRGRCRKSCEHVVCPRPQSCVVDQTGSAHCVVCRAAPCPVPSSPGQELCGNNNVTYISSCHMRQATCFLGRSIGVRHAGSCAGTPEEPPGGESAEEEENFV

Turning to `C=C[C@H](C)[C@H](O)c1ccc(O)c2ccccc12`, the composite z-score was -0.826 and -0.608 in assay [1]; -0.338 and -0.232 in [2]; 0.151 and -0.0669 in assay [3]; -1.16 and 0.187 in [5]; -0.0928 and -0.78 in assay [6]; -0.989 and 0.375 in assay [7]. In addition, the composite z-score was -0.433 and -0.63 in assay [8]; -0.644 and -0.0107 in assay [9]; 0.794 and 0.956 in [10]; -0.523 and -0.557 in [11]; -0.796 and -0.399 in assay [13]; -1.09 and -1.04 in [14]. Also, the composite z-score in assay [15] is -0.75 and -1.04; in assay [16] it was -0.244 and -0.12; in [17], -0.0769 and -0.138; in assay [18], -0.37 and -0.46; in assay [19] it was 0.159 and -0.0387; in assay [20], 0.594 and -0.204. In addition, the z-score was -2.7 (inactive) and -1.54 (inactive) in [4]; -1.28 and -0.876 in [12].
Turning to `CC(C)CON=C1C[C@@H](O)[C@@H](O)[C@@H]2[C@@H]3C(=O)N(c4cccc(Oc5ccccc5)c4)C(=O)[C@@H]3CC[C@H]12`, the composite z-score in assay [1] is 0.0512; in assay [2] it was -0.354; in assay [3], -0.712; in assay [5], 0.357; in [6], 0.278; in [7] it was 0.338. Besides, the composite z-score in assay [8] was 0.571; in assay [9], 0.661; in assay [10], -0.15; in assay [11], 0.529; in assay [13] it was 0.432; in assay [14] it was 0.401. In addition, the composite z-score in [15] was -0.201; in assay [16] it was -0.0269; in assay [17], -0.0553; in assay [18], -0.5; in [19], 0.357; in assay [20] it was 0.162. Besides, the values for the z-score in assay [4] and in [12] were -0.00485 (inactive) and 0.802, respectively.
Turning to `C[N+](C)(C)CCCCCCNC(=O)[C@H]1C[C@H]2C(=O)N[C@@H](CCCC[N+](C)(C)C)C(=O)N2[C@H]1c1ccc(O)cc1`, the composite z-score is 0.819 and 1.44 in assay [1]; -0.359 and -0.0843 in assay [2]; -0.304 and 0.224 in [3]; 0.508 and -0.456 in assay [5]; -0.253 and -0.528 in assay [6]; 0.28 and -0.409 in assay [7]. The composite z-score was 0.41 and -0.414 in [8]; 0.867 and 0.455 in [9]; 0.469 and 1.16 in assay [10]; -0.113 and 0.0498 in assay [11]; 0.633 and -0.0601 in assay [13]; -0.616 and -0.416 in [14]. Further, the composite z-score in [15] is -0.452 and -1.03; in [16], -0.13 and -0.14; in assay [17] it was -0.124 and 0.0326; in assay [18] it was 0.0637 and -0.303; in [19], -0.0201 and -0.413; in assay [20], 1.02 and -1.54. In addition, the z-score in [4] was -0.616 (inactive) and -0.146 (inactive); in [12] it was -0.0901 and 0.0595.
On to `C[N+](C)(C)CCCCNC(=O)[C@H]1C[C@H]2C(=O)N[C@@H](CCCC[N+](C)(C)C)C(=O)N2[C@H]1c1ccc(O)cc1`, for which the composite z-score was 1.3 and 1.94 in [1]; -0.237 and -0.18 in assay [2]; -0.904 and -0.983 in [3]; 1.56 and 1.47 in assay [5]; 1.31 and 0.668 in assay [6]; 1.16 and 0.868 in assay [7]. Also, the composite z-score in [8] is 1.44 and 1.34; in assay [9], 2.03 and 1.92; in assay [10] it was 1.02 and 0.383; in assay [11] it was 1.29 and 0.0427; in [13], 1.41 and 1.47; in [14] it was -0.0061 and -1.63. Further, the composite z-score is -0.426 and -1.34 in assay [15]; -0.0685 and -0.0643 in [16]; -0.0011 and -0.0709 in assay [17]; 0.0416 and -0.7 in [18]; 0.699 and 0.0645 in assay [19]; 0.0509 and -0.801 in assay [20]. In addition, the z-score in assay [4] was 0.411 (inactive) and -1.57 (inactive); in assay [12], -0.999 and 0.723.
